Assay results reported in article PMC5540273 (PLoS ONE, 2017).

Legend:
DRAK1 = system: T1, DRAK1
T1 construct: gene STK17A

ERK1 = system: T2, ERK1
T2 construct: gene MAPK3

ERK5 = system: T3, ERK5
T3 construct: gene MAPK7

ERK8 = system: T4, ERK8
T4 construct: gene MAPK15
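Further: kd values determined as follow-up on hits from a single-replicate KINOMEscan panel screen.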

CS(=O)(=O)CCNCc1nc(-c2ccc3ncnc(Nc4ccc(OCc5cccc(F)c5)c(Cl)c4)c3c2)cs1.Cl [GW583340]
Kd (EGFR): 0.69 nM | Kd (ERBB2): 5.9 nM | Kd (ERBB4): 26 nM

NC(=O)c1sc(-n2cnc3ccccc32)cc1OCc1ccccc1F [GSK1024306]
Kd (EGFR): 1300 nM

C[C@H]1CC[C@@H](C(=O)Nc2ccccc2)CN1c1cc(-c2ccc3c(N)n[nH]c3c2)nc(N)n1 [GSK2283293]
Kd (DRAK1): 11 nM

Cl.c1ccc(Cn2ncc3cc(Nc4ncnc5ccccc45)ccc32)cc1 [GW273749]
Kd (EGFR): 7.6 nM | Kd (ERBB2): 11 nM | Kd (ERBB4): 61 nM

Cl.O=S(=O)(c1cccc(F)c1)c1ccc(Nc2ncnc3cc(Br)sc23)cc1Cl [GSK306886]
Kd (EGFR): 61 nM | Kd (ERBB2): 95 nM

Cc1cc(N2CCC(NS(=O)(=O)c3ccc(F)cc3)CC2)nc(Nc2cccc(C#N)c2)n1.O=C(O)C(F)(F)F [GSK1653537]
Kd (DYRK1B): 2800 nM

COc1ccc(Nc2nccc(N3CCC(NC(=O)c4cccc(NC(C)=O)c4)C3)n2)cc1 (stereo not shown) [GSK1379732]
Kd (DYRK1B): > 10000 nM

O=C(CCO)NCCn1ccc2ncnc(Nc3ccc(Oc4cccc(C(F)(F)F)c4)c(Cl)c3)c21
Kd (EGFR): 2.3 nM | Kd (ERBB2): 0.88 nM | Kd (ERBB4): 100 nM

FC(F)(F)c1ccc(-c2cc(-c3c[nH]nc3-c3ccccn3)ccn2)cc1 [GW599550]
Kd (EIF2AK1): > 10000 nM

Clc1cccc(-c2nc(Nc3ccncc3)c3ccccc3n2)c1 [GW873004]
Kd (EPHA1): > 10000 nM

CCC(CC)(CC)n1cnc2c(N)ncnc21 [SKF-97620]
Kd (EPHA2): > 10000 nM

O=C(Nc1n[nH]c2nc(-c3ccco3)c(Br)cc12)c1ccc(CN2CCCC2)cc1.O=C(O)[C@H](O)[C@@H](O)C(=O)O [SB-742352]
Kd (EPHA4): > 10000 nM | Kd (EPHA6): > 10000 nM

FC(F)(F)c1ccc(-c2nn3ncccc3c2-c2ccnc(Nc3cccc(C(F)(F)F)c3)n2)cc1 [GW828205]
Kd (EPHA4): > 10000 nM

Cc1ccc(O)cc1Nc1cc(C(F)(F)F)nc2ccc(-c3ccncc3)cc12 [GW630823]
Kd (EPHA7): > 10000 nM

Nc1nc(-c2ccc3c(N)n[nH]c3c2)cc(N2CCC[C@@H](C(=O)Nc3ccccc3)C2)n1.O=C(O)C(F)(F)F.O=C(O)C(F)(F)F [GSK2288359]
Kd (ERK1): 5300 nM

O=C(Nc1ccccc1F)NC1CCN(c2ccnc(Nc3ccc(F)cc3)n2)C1 (stereo not shown) [GSK1379722]
Kd (ERK1): > 10000 nM

Cc1ccc(NC(=O)c2cccc(C#N)c2)cc1-c1ccc(C(=O)Nc2ccncc2)cc1 [GSK1398463]
Kd (ERK5): > 10000 nM

Cc1ccc(C)c(NC(=O)NCCNc2ccnc(Nc3ccc(F)cc3)n2)c1 [GSK1379878]
Kd (ERK5): > 10000 nM

c1ccc(-c2ccc3c(-c4ccnc(Nc5ccc6c(c5)OCCO6)n4)cnn3n2)cc1 [GW818941]
Kd (ERK8): 670 nM

O=C(Nc1ccccc1)Nc1ccc(Oc2ccc3nccn3n2)cc1
Kd (ERN1): > 10000 nM
